Records with an inconclusive call do not appear. Activity calls are given as the source filed them. The call rests on the fitted dose curve; in most records, active means well fitted inhibition curve with a large enough effect; inconclusive means small, poorly fitted or top-dose-only effect; inactive means flat fitted curve, though single readings scatter.
Columns and labels:
Test in all cases: qHTS profiling for inhibitors of Plasmodium falciparum proliferation (AID 504749); further: nearly all actives have a fitted effect of over 60% in size
Conditions in all cases: P. falciparum in erythrocytes, SYBR Green DNA, 72 h; series mostly up to 28.7 µM
3D7 = system: 3D7
Outline: (§1)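 Fluorescence of SYBR Green-bound parasite DNA, read at 485/535 nm, served as the growth measure. Infected erythrocytes were cultured with compound 72 h; artemisinin (0.29 uM) and DMSO wells defined the normalization range.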

AA1029 = system: AA1029
Outline: as §1

CP211 = system: CP211
Outline: as §1

CP215 = system: CP215
Outline: as §1

CP217 = system: CP217
Outline: as §1

CP250 = system: CP250
Outline: as §1

CP252 = system: CP252
Outline: as §1

CP256 = system: CP256
Outline: as §1

CP260 = system: CP260
Outline: as §1

CP266 = system: CP266
Outline: as §1

CP297 = system: CP297
Outline: as §1

CP315 = system: CP315
Outline: as §1

CP329 = system: CP329
Outline: as §1

FAB9 = system: FAB9
Outline: as §1

JCK = system: JCK
Outline: as §1

N140 = system: N140
Outline: as §1

PC15 = system: PC15
Outline: as §1

PC49 = system: PC49
Outline: as §1

SC27B = system: SC27B
Outline: as §1

TAB165 = system: TAB165
Outline: as §1

Measured: Potency

CCN1C[C@]2(COC)[C@H](O)C[C@H](OC)[C@]34C1C([C@H](OC)[C@H]23)[C@]1(OC(C)=O)C2[C@@H](OC(=O)c3ccccc3)C(O)(C[C@H]24)[C@@H](OC)[C@@H]1O
inactive: 3D7 | AA1029 | CP211 | CP215 | CP217 | CP250 | CP252 | CP256 | CP260 | CP266 | CP297 | CP315 | CP329 | FAB9 | JCK | N140 | PC15 | PC49 | SC27B | TAB165

From PubChem BioAssay (NCATS)
